# In PubChem BioAssay AID652257 (The Scripps Research Institute Molecular Screening Center, 2013):
# “And” between values parts separate entries of the source, which are not always exact repeats. Identical values can stand only once. In all, about 370,000 compounds went through this assay and about 4,800 (1.3%) were called active.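 Rule for the calls: active = inhibition above about 21% made by adding two undisclosed values (limit read from the data); inactive = the rest.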 Shown is part of a subset that was picked to be rich in actives. More than one record can exist for a structure, and the calls need not agree.
# Target: Protein arginine N-methyltransferase 1 (Homo sapiens) (UniProt Q99873)
# Experiment: PRMT1 methyltransferase inhibitors, primary screen, biochemical, fluorescence polarization (AID 652257)
# Details: recombinant PRMT1, activity-based probe fluorescence polarization; at 2.79 µM; stronger effect = higher value
# Chain of Protein arginine N-methyltransferase 1 (Homo sapiens) (Q99873 whole entry, looked up): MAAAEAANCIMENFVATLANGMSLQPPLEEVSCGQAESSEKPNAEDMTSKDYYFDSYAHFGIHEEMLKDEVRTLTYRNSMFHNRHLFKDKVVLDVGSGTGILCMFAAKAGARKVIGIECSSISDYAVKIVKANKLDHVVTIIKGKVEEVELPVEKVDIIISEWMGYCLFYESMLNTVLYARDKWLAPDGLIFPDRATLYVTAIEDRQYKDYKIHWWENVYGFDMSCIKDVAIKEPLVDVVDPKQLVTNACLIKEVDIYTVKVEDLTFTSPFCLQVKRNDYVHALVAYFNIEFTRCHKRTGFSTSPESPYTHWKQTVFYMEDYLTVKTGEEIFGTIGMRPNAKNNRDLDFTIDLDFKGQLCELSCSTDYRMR
row,Structure (SMILES),inhibition
1,CCCC(C(=O)NCc1ccco1)N(C(=O)CNS(=O)(=O)c1ccccc1)C1CCCC1 (stereo not given),-1.78% (inactive)
2,CC(=O)N1CCc2cc(S(=O)(=O)NCCC(=O)N3CCCC3)ccc21,0.09% (inactive)
3,Cc1ccc(-c2nc(C3CCCN(S(=O)(=O)c4ccc(Br)s4)C3)no2)cc1 (stereo not given),3.15% (inactive)
4,CCn1c(=O)n2n(c1=O)[C@@]1(C=C3CCCC[C@H]32)N=C(NC(=O)c2ccccc2)N(Cc2ccccc2)[C@H]1Cc1ccccc1,-0.64% (inactive)
5,CCCCCCCCNS(=O)(=O)/C=C/c1cc(C)ccc1CNC(=O)OC(C)(C)C,-0.82% (inactive)
6,CN1CC(=O)N=C1N,-1.28% (inactive) and 0.16% (inactive)
7,CO/N=C(\C(=O)N[C@@H]1C(=O)N2C(C(=O)O)=C(COC(C)=O)CS[C@H]12)c1csc(N)n1 (stereo in doubt),16% (inactive) and 23.3% (active) and 25.5% (active)
8,CCOC(=O)c1cccc(NC(=O)CN(C)S(=O)(=O)c2ccc(-c3cocn3)s2)c1,-6.43% (inactive)
9,N#CC1(NC(=O)COC(=O)Cc2n[nH]c(=O)c3ccccc23)CCCCC1,1.07% (inactive)
10,CCC[C@H]1C(=O)CC[C@@]23CCCN2C(=O)CCC[C@@H]13,1.57% (inactive)
11,COc1ccc(Cl)cc1-n1c(=S)sc2c(=O)n(-c3ccc(F)cc3)c(SCC(=O)O)nc21,4.71% (inactive)
12,O=C(OCc1cn([C@@H]2C[C@H](c3ccc(Cl)cc3)N(Cc3cccs3)C[C@H]2O)nn1)c1ccccc1,6.65% (inactive)
13,O=C(OCC#CCSc1nnc(-c2ccco2)o1)c1ccc(F)cc1,-2.56% (inactive)
14,CCCCn1ccnc1C(=O)c1cccc(S(=O)(=O)N2c3ccccc3CC2C)c1 (stereo not given),-0.73% (inactive)
15,CC(=O)N/C(=C\c1ccccc1)C(=O)OC(C)C(=O)N(C)c1ccccc1 (stereo not given),-2.28% (inactive)
16,COC1=C[C@H](C(=O)NCCNC(C)=O)[C@H](C)[C@@H](c2ccccc2)CC1=O,0.29% (inactive)
17,Cc1cc(C(=O)OCC(=O)c2c(N)n(C)c(=O)n(C)c2=O)c(C)o1,-0.81% (inactive)
18,Fc1ccc(COc2ccc(-c3nnco3)cc2)cc1,2.4% (inactive)
19,O=C(c1cc(-c2ccc(Cl)s2)nc2ccccc12)N1CCOCC1,-5.47% (inactive)
20,COC(=O)N1Cc2ccnnc2CC1c1ccccc1Br (stereo not given),-1.59% (inactive)
21,Cc1ccc(-n2c(SCC(=O)Nc3cccc4ccccc34)nnc2-c2ccccn2)cc1,-1.87% (inactive)
22,CCN1/C(=C/C(=S)Nc2ccccc2)Sc2ccccc21,64.6% (active)
23,CCCCNC(=O)C[C@H]1C[C@@]2(C(=O)OC)C(=C[C@H](COCc3ccccc3)O[C@@H]2C)N(Cc2ccc(Cl)cc2Cl)C1=O,-3.14% (inactive)

row,Structure (SMILES),inhibition
1,COc1ccc(C(=O)COC(=O)COc2ccc(C)c(C)c2)cc1,29.1% (active)
2,Cc1cc(C)c(NC(=O)CN2CCOCCOCCOCCOCC2)c(C)c1,-1.78% (inactive)
3,O=C(CN1CCN(c2cccc(Cl)c2)CC1)Nc1ccc(S(=O)(=O)N2CCOCC2)cc1,1.21% (inactive)
4,O=C(c1ccc(Cl)s1)N(Cc1nnc(-c2ccccc2Cl)o1)C1CC1,1.28% (inactive)
5,Cc1ccc(-c2ccc(/C=C(\C#N)C(N)=S)o2)c([N+](=O)[O-])c1,34.7% (active)
6,COc1ccc(CN2C(=O)CC(Cc3ccc(C)cc3)C2=O)cc1OC (stereo not given),2.37% (inactive)
7,C=CCN1C(=O)c2ccc(C(=O)N3CCC(C(=O)OCC)CC3)cc2C1=O,-1.32% (inactive)
8,Cc1ccc(S(=O)(=O)N2CCN(C(=O)c3ccccc3-c3nc4ccccc4s3)CC2)c(C)c1,6.86% (inactive)
9,CCOc1ccc(NC(=O)CCCCCN2C(=O)[C@@H]3Cc4ccccc4CN3C2=O)cc1,0.46% (inactive)
10,CC(C)OC(=O)c1sc2nc3c(cc2c1N)C(=O)CCC3,0.71% (inactive)
11,Cc1ccc(S(=O)(=O)NC(=O)N2CCCC(C)(C)C2)cc1,-1.8% (inactive)
12,Oc1ccc2ccc3cccc[n+]3c2c1,187% (active)
13,CN(C(=O)c1cccc(NC(=O)Cc2cccc([N+](=O)[O-])c2)c1)C1CCCCC1,-0.61% (inactive)
14,O=C(O)C1CCN(S(=O)(=O)N2CCOCC2)CC1,0.67% (inactive)
15,COc1ccc(C(=O)Nc2c(N)nc(SCC(=O)Nc3ccc(C(C)=O)cc3)[nH]c2=O)cc1,0.6% (inactive)
16,Cc1ccc(-n2c(SCC(=O)Nc3ccc(S(=O)(=O)Nc4nccs4)cc3)nnc2-c2cccnc2)cc1,-3.77% (inactive)
17,Cc1cc2nc3c(=O)[nH]c(=O)nc-3n(C[C@H](O)[C@H](O)[C@H](O)CO)c2cc1C,85.4% (active)
18,O=C(CSCc1ccc([N+](=O)[O-])cc1)NCCSCc1ccccc1,-0.87% (inactive)
19,O=C(O)C#Cc1cccc2ccccc12,-1.9% (inactive)
20,O=C(Cc1ccc(-c2ccccc2)cc1)NC(c1ccccc1)c1ccccc1,44.1% (active)
21,CCOCCn1c(C(C)C)nc2ccccc21,-1.59% (inactive)
22,Cn1sc(=O)c2cc(S(=O)(=O)NC3CC3)ccc21,36.8% (active)
